# Molecular target: ATP10B
# Assay: pooled miR-30 sensor sort-seq; sequence = guide strand
# Details: shRNA
# Further: reference of the scale not given here.
row,Sequence,sensor-assay potency score (higher = more potent)
1,TAACATGGTGATTTCTCTGTGG,0.162
2,TTCTTGGTGAGAATACTCGCTG,-0.605
3,TTGAAGAATATCATCTGCCAGT,-0.482
4,TTGATGGTGACCCTCTGCCTGG,-1.45
5,TTTGAGATTAGAGACTTCCCAC,0.383
6,TAAGGTGAGTTGATTCTCCAGA,0.552
7,TTTATCTGGAGTTACATCTTTT,-0.334
8,TTTGTCTCTCCATCCAAGCTGG,-0.607
9,TTTATTGCTTTATCAAAGCGGT,-0.352
10,TCGCTTAGCATTTTCTTGGTGA,0.0526
11,TTGGTGTAGACAACAATCTCGC,-0.19

# Molecular target: ATP13A3
# Assay: as above
# Details: shRNA
row,Sequence,sensor-assay potency score (higher = more potent)
1,TTCGGTTTCATTGTCTACGTGT,0.717
2,TAAAGCTTTAGCTTCTGTGGTT,-0.122
3,TATAACACTGAACAGCTGGAAA,-0.978
4,TTGACGTACAAGAAACACCTTC,0.452
5,TTAATTGCAGCTCTGACACAGG,0.0379
6,TAGACATAGATTTTGGACTTGA,-0.0415
7,TTCTTCAGTTGCTTCTTCCAGA,-0.0869
8,TAGATTTTGGACTTGAAACTGG,-0.128
9,TTGACATGATCCATTCTCCTTA,-0.0274
10,TTCATCAGTAGTCCTCAGCAGC,-0.704

# Molecular target: ATP2B3
# Assay: as above
# Details: shRNA
row,Sequence,sensor-assay potency score (higher = more potent)
1,TTTCTTGACAGAGTAAGCTAAG,-0.513
2,TTGTCGGTGGGAGACGACCGGG,-1.43
3,TTTTTCAAGAGGATCTCTGAGG,-0.749
4,TTAGGCAACTTTATACAGCAGC,-0.477
5,TTCCTCACCATGTCGTCCCGGT,-0.00689
6,TTGATCAGAAACTCGGGCGTGG,0.126
7,AAAAAAAACAACTACAACCTTG,-0.501
8,TTGGCTTCTTTTGAACTCTTGG,0.325
9,TTGTAAAGCTTGTCTTCCGGGA,-0.394
10,TGAAACTGCAGGAACTTGGAGA,0.195
11,TTCTTTTGAACTCTTGGCCCTG,-0.519
12,TTGACTGCTTCTGCTCAGGGGT,-0.897
13,TTTATGAACTGAACACAGTTGA,0.503
14,TTTTTTTGCATGAAGATGCTGA,0.145
15,TTTGTAAAGCTTGTCTTCCGGG,-0.371
16,TAAAACATATTTATGAACTGAA,-0.383
17,TTGAAGAACACAAAGACCCTCA,0.724
18,TTGCTGTTCAAGATGTTGGTGC,0.726
19,TTTTCTTGACAGAGTAAGCTAA,-0.151
